Test results: PubChem BioAssay AID1259423 (Fisher Drug Discovery Resource Center, 2018)
Several values for one entry are separate records, joined by “and”; a condition that tells them apart may be missing. Identical values can stand only once. Hit rate of the full screen: of about 270,000 compounds, about 410 (0.15%) were called active. This is one part of a sample in which actives are shown more often than they occur. No stated cut-off is given here; in the data, active means activation above about 40%; inactive means the rest, inconclusive results apart. Where a structure was tested more than once in an assay, its records may differ in their call.

System: Aedes aegypti neuropeptide Y-like receptor 7 (NPYLR7)
Assay: agonists of mosquito NPYLR7 receptor, primary screen, cell-based, Aedes aegypti, calcium fluorescence, mosquito biting behavior (AID 1259423);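 further: 0% = vehicle and 100% = reference agonist at the receptor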
Conditions: HEK293T NPYLR7/Galpha15, GCaMP6s calcium fluorescence, at 10 µM, stronger effect = higher value
[1] = measured here: Max-Min RFU normalised activation

Row | SMILES | activation | activation [1]
1 | Cc1ccc(NC(=O)Cn2cnc3sc4c(c3c2=O)CCC4)c(F)c1 | -14.9% (inactive) | -15.4%
2 | COc1ccc(C(=O)C=Cc2ccc(F)c(F)c2)cc1F | 2.38% (inactive) | -4.33%
3 | Cc1ccc(CCC(=O)N2CCOC3(CNCCOC3)C2)cc1C (stereo unspecified) | 5.94% (inactive) | 6.1%
4 | CCCCCCC(=O)Nc1c(-c2ccc(OC)c(OC)c2)nc2cc(C)ccn12 | -2.82% (inactive) | 4.02%
5 | CCOC(=O)C(C)Sc1ccc(NC(=O)C(C)C)nn1 (stereo unspecified) | 0.376% (inactive) | -0.597%
6 | COC(=O)C1Cc2ccccc2CN1Cc1cccc(C(=O)N(C)C)c1 (stereo unspecified) | 1.77% (inactive) | -13.5%
7 | CSc1[s+]sc2c1-c1ccc(C)cc1NC2(C)C | -1.46% (inactive) | 5.63%
8 | O=C(NCCCNC(=O)[C@H]1CCCN1C(=O)COc1ccc(Cl)cc1)c1ccc(F)cc1 | -0.263% (inactive) | 6.73%
9 | Cc1cc(S(=O)(=O)C(CNC(=O)CC(C)(C)C)c2cccs2)ccc1F (stereo unspecified) | 5.15% (inactive) | 2.88%
10 | COc1ccc(C=C2SC(=S)NC2=O)cc1OC | 1.47% (inactive) | 3.32%
11 | CC1CCC(C(C)C)C(OCC(O)CN2CCN(CCO)CC2)C1 (stereo unspecified) | 0.73% (inactive) | 22.3%
12 | O=C(CCc1ccco1)N1CCc2onc(-c3ccc(C(F)(F)F)cc3)c2C1 | 3.67% (inactive) | -10.1%
13 | CCCC(C(=O)OCCN(CC)CC)(c1ccccc1)c1ccccc1 | 3.25% (inactive) and -1.52% (inactive) and 68.5% (active) | -42.8% and -5.9% and 58.4%
14 | O=C(Nc1ccc(N2CCC(Cc3ccccc3)CC2)c(C(=O)NCc2ccc(F)cc2)c1)c1cccc([N+](=O)[O-])c1 | -3.24% (inactive) | 7.02%
15 | Fc1ccc(-c2cnc(NCCc3ccccn3)cn2)cc1Cl | -2.76% (inactive) | -5.38%
16 | Cc1cc(C)cc(C(O)C(F)(F)F)c1 (stereo unspecified) | 4.04% (inactive) and 3.71% (inactive) | 3.27% and 11.4%
17 | O=C(O)c1[nH]ncc1CN1CCCC(c2[nH]ncc2Cc2ccccc2)C1 (stereo unspecified) | 2.78% (inactive) | 3.74%
18 | Cn1nc(C(F)(F)F)cc1C(=O)N1CCCC(O)(CO)CC1 (stereo unspecified) | 3.25% (inactive) | 1.85%
19 | COc1cc(C=C2SC(=S)NC2=O)cc(Br)c1O | 668% (active) | 942%
20 | O=C(NC1Cc2ccccc2C1)c1ccc(-c2cc(-c3cccc(C(F)(F)F)c3)n[nH]2)cc1 | 25.1% (inactive) | 16.8%
21 | C/C=C/c1cc(C(=O)N2CCN(CCO)CC2)cc(OC)c1OC | 2.68% (inactive) | 0.348%

Row | SMILES | activation | activation [1]
22 | CC(C)c1ccc(C2CC(c3ccccc3)=Nc3ncnn32)cc1 (stereo unspecified) | 4.24% (inactive) | 2.65%
23 | COc1ccc(CC(=O)OCc2ccc(COC(=O)Cc3ccc(OC)c(OC)c3)cc2)cc1OC | -2.95% (inactive) | -6.45%
24 | COc1ccc(OC)c(S(=O)(=O)N2CCCC(c3nc4ccccc4s3)C2)c1 (stereo unspecified) | -8.36% (inactive) | -7.77%
25 | CN(C)CC1(O)CCCN(C(=O)c2ccc(N3CCCC3=O)cc2)C1 (stereo unspecified) | -3.42% (inactive) | -7.14%
26 | COc1ccc2cc(C3CN(C(=O)c4ccc[nH]4)CCO3)ccc2c1 (stereo unspecified) | -5.79% (inactive) | -7.4%
27 | CCc1nc2ccc(C(=O)N(C)Cc3ccco3)cn2c1N(C)CCC(C)C | -5.57% (inactive) | -12.5%
28 | CCC1CCCCN1C(=O)CSc1c(C)[nH]c2ccccc12 (stereo unspecified) | -1.59% (inactive) | -2.64%
29 | CON(C)C(=O)c1cccc(CN2CCS(=O)(=O)CC2)c1 | 7.7% (inactive) | 4.38%
30 | CCOc1nc(-c2ccc(C(F)(F)F)cc2)n(-c2ccc(NCC(O)COCc3ccccc3)cc2)n1 (stereo unspecified) | -2.33% (inactive) | 4.92%
31 | O=C(NCC1CCCO1)c1cccc(Nc2c(Oc3cccc(Cl)c3)cnn(-c3ccccc3)c2=O)c1 (stereo unspecified) | 0.00562% (inactive) | 12.8%
32 | Cc1c(NC(=O)C(C)(C)c2ccccc2)cccc1C(=O)N1CCOCC1 | 2.93% (inactive) | 1.78%
33 | CN(Cc1ncc[nH]1)C1CCN(c2ccc3c(c2)OCO3)CC1 | -10.3% (inactive) | -10.5%
34 | Cc1ccc(CN(Cc2ccc(F)cc2)C(=O)CNCCN2CCOCC2)s1 | 56.1% (active) | 58%
35 | CCC(CO)[n+]1c(C)cc(C=C2Sc3ccccc3N2CC)cc1C (stereo unspecified) | 56.5% (active) | 44.4%
36 | COc1ccc(CN(Cc2nc(C(=O)O)co2)C(C)c2ccccc2)c(OC)c1 (stereo unspecified) | 10.6% (inactive) | 6.62%
37 | COCCCN1COc2ccc3c(c2C1)O/C(=C\c1cccc(OC)c1OC)C3=O | 26.3% (inactive) | 20.7%
38 | CC(C)CC(NC1CCN(C(=O)c2ccccc2)CC1)c1ncnn1C (stereo unspecified) | 8.96% (inactive) | 6.07%
39 | O=C1CCCCCCCCCOCCCCCO1 | 1.79% (inactive) | 0.962%
40 | CCCCNC(=O)c1c(C)c(C(=O)OCC)n(C)c1C | -1.79% (inactive) | 26.8%
41 | COCCN(CC(=O)N1CCc2sccc2C1c1ccccc1)C(=O)COCc1ccccc1 (stereo unspecified) | 1.27% (inactive) | 4.39%
42 | Oc1ccc(-c2onc3ccc(Cl)cc23)cc1 | 112% (active) | 227%

Row | SMILES | activation | activation [1]
43 | CCN1CCN(CC(O)COc2ccc(CN3CCc4ccccc4C3)cc2OC)CC1 (stereo unspecified) | 3.88% (inactive) | 3.04%
44 | O=C1CCC(C(=O)N(Cc2ccc(F)cc2)C2CC2)=NN1c1ccccc1 | 2.48% (inactive) | 1.4%
45 | CC(=O)N1CCC(C(=O)N2CCCC(C(=O)c3ccc(C(F)(F)F)cc3)C2)CC1 (stereo unspecified) | 0.616% (inactive) | -1.09%
46 | Brc1ccc(Oc2nc(N3CCCC3)nc(N3CCCC3)n2)cc1 | -2.87% (inactive) | -5.23%
47 | CC(=O)c1ccc(C(=O)Nc2sc3c(c2-c2nc4ccccc4s2)CCN(C)C3)cc1 | 12.4% (inactive) | 11.3%
48 | CC(=O)N1CCc2c(sc(NC(=O)c3cccs3)c2-c2nc3ccccc3s2)C1 | 3.8% (inactive) | 5.03%
49 | CC1Cc2c(NC(=O)CSCc3ccccc3)nn(C)c2NC1=O (stereo unspecified) | 3.06% (inactive) | -2.58%
50 | COc1ccc(C)c2sc(N(CCCN3CCOCC3)C(=O)c3ccc([N+](=O)[O-])cc3)nc12 | -0.485% (inactive) | -6.29%
51 | N#CC1C(=N)SC(=N)C(C#N)C1c1ccco1 (stereo unspecified) | -5.34% (inactive) | -2.82%
52 | CNC(=O)NC(=O)C(C)Sc1nnc(-c2ccco2)n1CCC(N)=O (stereo unspecified) | 1.74% (inactive) | 5.62%
53 | O=P1(Nc2cc(C(F)(F)F)ccc2Cl)C=C(c2ccccc2)OC(c2ccccc2)=C1 | 52.5% (active) | 88.3%
54 | CCc1cccc2sc(N(Cc3ccccn3)C(=O)c3cccc(S(=O)(=O)CC)c3)nc12 | 1.88% (inactive) | -3.52%
55 | Cc1ccc(F)c(-n2nnnc2CSCC(=O)NC(C)(C)C)c1 | 1.4% (inactive) | 3.68%
56 | CC(C)OCCCNC(=O)c1ccc(-c2cccc(C(F)(F)F)c2)s1 | -2.79% (inactive) | 5.92%
57 | CCCc1nc(N2CCCN(c3ncccn3)CC2)c2cnn(C)c2n1 | -2.57% (inactive) | -6.77%
58 | CCCCCCCC(=O)Nc1c(-c2ccc(Cl)cc2)nc2cc(C)ccn12 | -5.12% (inactive) | 1.14%
59 | CCc1cc(=O)[nH]c(-n2nc(C)cc2NC(=O)C2c3ccccc3Oc3ccccc32)n1 | 10.2% (inactive) | 5.92%
60 | COCCN(Cc1cc(NC(=O)c2cccc(F)c2)ccc1N(C)C)C(=O)NC(C)(C)C | -2.37% (inactive) | -0.561%
61 | COc1cc(OC)c(OC)cc1/C=C1/SC(=S)NC1=O | -3.39% (inactive) | -7.58%
62 | CCn1c(C2CCN(CCC3=C(C)CCCC3(C)C)CC2)nn(C)c1=O | 14.4% (inactive) | 4.06%
63 | COc1ccc(NCc2cccc(F)c2)cc1N1CCOC1=O | 11.9% (inactive) and 1.76% (inactive) | 10.7% and -0.214%

Row | SMILES | activation | activation [1]
64 | N#CC(=C(O)CSc1ccc2c(c1)OCCO2)c1nc2ccccc2[nH]1 | 5.29% (inactive) | 3.43%
65 | CCOC(=O)C1CCN(C(=O)CC2CSc3nc4c(c(=O)n32)CCCC4)CC1 (stereo unspecified) | -0.315% (inactive) | -2.68%
66 | COc1ccc(C(=O)NNc2nc3c(C)c(C)ccc3s2)cc1 | 3.57% (inactive) | -0.501%
67 | Cc1nn(-c2ccc(F)cc2F)c(C)c1CCC(=O)N1Cc2cccc3cccc(c23)C1 | 4.97% (inactive) | 3.44%
68 | N#CC1C(=N)SC(=N)C(C#N)C1c1cccc(O)c1 (stereo unspecified) | 51% (active) | 53%
69 | CC[C@H]1CN(Cc2cc(Cl)cc(OC)c2OC)CC[C@@]1(C)O | -5.14% (inactive) | -11.2%
70 | CN(Cc1ccccc1)C1(C(=O)NCC2COCCO2)Cc2ccccc2C1 (stereo unspecified) | 2.27% (inactive) | -0.863%
71 | C=C(C)Cn1c(C2CC(=O)N(c3ccccc3CC)C2)nc2ccccc21 (stereo unspecified) | -1.84% (inactive) | 23.5%
72 | CCCn1nccc1C(=O)Nc1cc2c(C)cc(=O)oc2cc1C | -4.21% (inactive) | -5.15%
73 | Cc1ccn(-c2ccc(NC3CC4CCC3O4)nn2)n1 (stereo unspecified) | 7.09% (inactive) | 3.85%
74 | O=C(c1cnn(-c2ccccc2)n1)N1CCCC(COCc2ccccc2)C1 (stereo unspecified) | 97.3% (active) | 92.7%
75 | Cc1c(C(=O)N2CCCCC2CCc2ccc(O)cc2)oc2c(F)cccc12 (stereo unspecified) | -1.59% (inactive) | -5.83%
76 | COc1ccc(C(=O)C=Cc2cc(Br)c(O)c(OC)c2)cc1F | 172% (active) | 160%
77 | C=CCN(Cc1csc(COc2ccc(C)c(C)c2)n1)C(=O)c1cccc(OC)c1 | -4.71% (inactive) | 3.47%
78 | CC1CN(C(=O)NCC(C)N(C)c2ccccc2)CC(C)O1 (stereo unspecified) | 4.84% (inactive) | 1.94%
79 | CC1=C(C(=O)Nc2ccccc2)C(c2ccc3c(c2)OCO3)NC(=S)N1 (stereo unspecified) | 4.23% (inactive) | 8.09%
80 | CCN(CC)C(=O)C1(C)CCN1C(=O)Cc1ccc(-c2ccccc2)cc1 (stereo unspecified) | 4.71% (inactive) | 3.32%
81 | O=[N+]([O-])c1c(Nc2ccccc2)[nH]c2ccccc12 | 15.3% (inactive) | 12.9%
82 | CCc1ccc(C2C(C#N)C(=N)SC(=N)C2C#N)cc1 (stereo unspecified) | 0.645% (inactive) | -2.49%
83 | CCOc1cc(/C=C(\C#N)c2nc3ncc(Br)cc3[nH]2)ccc1O | 90.2% (active) | 69.1%
